Our source for the growth values is PubChem BioAssay (NCI).

About 83,000 compounds went through this panel and 20% of them were active in at least one assay; those are over-represented in the sample as a whole.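 How to read the values: 0–100, growth inhibition (40 = 60% inhibited); 0, no net growth; -100 to 0, cell death (-40 = 40% of starting cells died; -100 = all dead).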 Unmarked numbers belong to inactive results. Calls of active or inactive are those of the source. Rule for the calls: active = growth percent below 10; inactive = the rest.

Holding throughout (assay): NCI-60 one-dose screen, 48 h (100 = growth as untreated, 0 = no growth, -100 = all killed)
One experiment has as its system NCI-H23 lung. The settings on record: 10 µM unless noted.
For a further experiment, the system named is NCI-H226 lung. Conditions: 10 µM unless noted.
The next experiment relates to NCI-H322M lung. Conditions: 10 µM unless noted.
A further experiment deals with HOP-62 NSCLC. The settings on record: 10 µM unless noted.
The subject of the next experiment is NCI-H460 lung. The settings on record: 10 µM unless noted.
The next experiment concerns HOP-92 NSCLC. Conditions: 10 µM unless noted.
For a further experiment, the system named is NCI-H522 lung. The settings on record: 10 µM unless noted.
The test system of another experiment is A549/ATCC NSCLC. Conditions: 10 µM unless noted.
A further experiment has as its system 786-0 renal. The settings on record: 10 µM unless noted.
The test system of the next experiment is COLO 205 colon. The settings on record: 10 µM unless noted.
A further experiment relates to DU-145 prostate. Conditions: 10 µM unless noted.
A further experiment deals with K-562 leukemia. Conditions: 10 µM unless noted.
Another experiment has as its system MALME-3M melanoma. Conditions: 10 µM unless noted.
The test system of the next experiment is MDA-MB-231 breast. Conditions: 10 µM unless noted.
For the next experiment, the system named is RXF 393 renal. Conditions: 10 µM unless noted.
In a further experiment the test system is SF-268 CNS. Conditions: 10 µM unless noted.
The subject of a further experiment is SF-295 CNS. Conditions: 10 µM unless noted.
The test system of the next experiment is SF-539 CNS. The settings on record: 10 µM unless noted.
For the next experiment, the system named is UACC-257 melanoma. Conditions: 10 µM.
A further experiment has as its system M14 melanoma. The settings on record: 10 µM unless noted.

As to `CC(C)SC1=NC(=C(C(=N1)NC2=ClC=CC=C2)C#N)C3=CC=CC=C3`, the growth with NCI-H23 lung was 37.7%; in the experiment with NCI-H226 lung it was 69.3%; with NCI-H322M lung it was 28%; in the experiment on HOP-62 NSCLC it was 72.9%; in the experiment with NCI-H460 lung, 22.2%; in the experiment with HOP-92 NSCLC it was 76.6%. Moreover, the growth in the experiment on NCI-H522 lung was 84.5%; in the experiment on A549/ATCC NSCLC it was 35.2%; in the experiment on 786-0 renal it was 34.7%; with COLO 205 colon it was 71.4%; in the experiment on DU-145 prostate, 81.2%; in the experiment with K-562 leukemia, 59.6%. Also, the growth is 65.4% with MALME-3M melanoma; 78.9% with MDA-MB-231 breast; 69.3% in the experiment with RXF 393 renal; 78.4% in the experiment on SF-268 CNS; 52.8% with SF-295 CNS; 44.9% in the experiment on SF-539 CNS. The growth in the experiment on UACC-257 melanoma is 100%; in the experiment on M14 melanoma, 89.1%.

`COC[C@@]1(C)CC[C@]2(C)CC[C@]3(C)C(=CC[C@@H]4[C@@]5(C)CCCNC(C)(C)[C@@H]5CC[C@]43C)C2C1` (some centres not stated): the growth in the experiment with NCI-H23 lung was 75.4%; with NCI-H226 lung, 81.3%; with NCI-H322M lung, 89.4%; in the experiment with HOP-62 NSCLC it was 83.9%; in the experiment on NCI-H460 lung, 29.8%; in the experiment on HOP-92 NSCLC, 73%. Further, the growth was 76.7% with NCI-H522 lung; 55.7% with A549/ATCC NSCLC; 59.1% in the experiment on 786-0 renal; 22% with COLO 205 colon; 73.6% in the experiment with DU-145 prostate; 6.79% (active) in the experiment on K-562 leukemia. The growth in the experiment on MALME-3M melanoma was 56.7%; in the experiment on MDA-MB-231 breast it was 77.7%; in the experiment with RXF 393 renal it was 72.2%; with SF-268 CNS, 77.1%; in the experiment with SF-295 CNS, 3.52% (active); in the experiment with SF-539 CNS it was 62.7%. Also, the growth is 60% with UACC-257 melanoma and 50.1% in the experiment on M14 melanoma.

`O=c1oc2ccc(-c3ccc(F)cc3F)cc2c(=O)n1-c1cccc(C(F)(F)F)c1`: the growth was 0.0881% (active) in the experiment on NCI-H23 lung; 13.4% with NCI-H226 lung; 3.52% (active) in the experiment with NCI-H322M lung; 15% in the experiment on HOP-62 NSCLC; 4.79% (active) in the experiment on NCI-H460 lung; -25.6% (active) in the experiment with HOP-92 NSCLC. Further, the growth in the experiment on NCI-H522 lung was 0.254% (active); in the experiment with A549/ATCC NSCLC it was 9.67% (active); in the experiment on 786-0 renal, 14.7%; with COLO 205 colon it was 87.3%; in the experiment on DU-145 prostate, 15.6%; in the experiment on K-562 leukemia, 12.9%. Besides, the growth is -14.7% (active) in the experiment with MALME-3M melanoma; -4.78% (active) in the experiment with MDA-MB-231 breast; -24.7% (active) in the experiment on RXF 393 renal; 16.1% with SF-268 CNS; -17.3% (active) in the experiment on SF-295 CNS; 11.6% in the experiment with SF-539 CNS. The growth in the experiment on UACC-257 melanoma is -9.2% (active).

Take `O=S(=O)(NC1CC2CCC1C2)c1ccc2c(c1)C(=NO)c1cc(S(=O)(=O)NC3CC4CCC3C4)ccc1-2` (configuration not stated): the growth is -84.2% (active) in the experiment on NCI-H23 lung; 75.2% in the experiment with NCI-H226 lung; 58.3% in the experiment with NCI-H322M lung; -70.5% (active) with HOP-62 NSCLC; 23.5% in the experiment with NCI-H460 lung; -4.1% (active) in the experiment with HOP-92 NSCLC. Besides, the growth in the experiment with NCI-H522 lung was 32.4%; in the experiment on A549/ATCC NSCLC, 75%; with 786-0 renal, 31.3%; with COLO 205 colon, 85.5%; in the experiment with DU-145 prostate it was 4.92% (active); with K-562 leukemia, 11.9%. The growth in the experiment with MALME-3M melanoma is -78.9% (active); in the experiment with MDA-MB-231 breast it was -21.9% (active); in the experiment with RXF 393 renal it was -9.66% (active); with SF-268 CNS, 8.95% (active); in the experiment on SF-295 CNS it was 62.9%; in the experiment with SF-539 CNS, -35% (active). Also, the growth was 105% in the experiment on UACC-257 melanoma and 24.9% in the experiment on M14 melanoma.

For the compound `O=C(Nc1cccc(-c2nc(-c3ccc(NC(=O)c4cccnc4)cc3Cl)no2)c1)Nc1ccc(NC(=O)C2CC2)c(C(F)(F)F)c1`, the growth in the experiment with NCI-H23 lung is -68.6% (active); with NCI-H226 lung, -55.9% (active); in the experiment with NCI-H322M lung, -30.7% (active); with HOP-62 NSCLC, -47.8% (active); in the experiment with NCI-H460 lung it was -77.7% (active); in the experiment on HOP-92 NSCLC, -68.1% (active). The growth was -43.6% (active) with NCI-H522 lung; 7.02% (active) in the experiment on A549/ATCC NSCLC; -47.5% (active) in the experiment on 786-0 renal; -55.3% (active) in the experiment on COLO 205 colon; -26.1% (active) in the experiment on DU-145 prostate; 1.44% (active) with K-562 leukemia. The growth with MALME-3M melanoma is -78.6% (active); with MDA-MB-231 breast, -59.5% (active); with RXF 393 renal, -82% (active); in the experiment on SF-268 CNS, -23.2% (active); in the experiment with SF-295 CNS it was -81.1% (active); in the experiment on SF-539 CNS it was -86.9% (active). The growth in the experiment on UACC-257 melanoma is -45.5% (active); with M14 melanoma, -53.3% (active).

`O=C1CC2(CCOCC2)Oc2ncccc21`: the growth in the experiment with NCI-H23 lung was 72.5%; with NCI-H226 lung it was 103%; in the experiment with NCI-H322M lung, 103%; in the experiment on HOP-62 NSCLC it was 101%; in the experiment with NCI-H460 lung, 106%; in the experiment on HOP-92 NSCLC, 94.6%. Besides, the growth in the experiment on NCI-H522 lung is -49.2% (active); in the experiment on A549/ATCC NSCLC it was 102%; with 786-0 renal it was 47.7%; with COLO 205 colon, -13.7% (active); in the experiment on DU-145 prostate it was 97.7%; in the experiment on K-562 leukemia, 4.49% (active). For the same compound, the growth in the experiment with MALME-3M melanoma is -31.6% (active); with MDA-MB-231 breast it was 8.5% (active); in the experiment on RXF 393 renal, 92.8%; in the experiment on SF-268 CNS, 65.2%; in the experiment on SF-295 CNS it was 109%; with SF-539 CNS it was 27.7%. The growth in the experiment with UACC-257 melanoma was 79.2%.

Take `COc1cc(/C=N/n2cnc3oc(-c4ccccc4)cc3c2=N)cc(CN2CCOCC2)c1O`: the growth was 73% in the experiment on NCI-H23 lung; 62.4% with NCI-H226 lung; 97.5% in the experiment with NCI-H322M lung; 74.2% with HOP-62 NSCLC; 89.8% in the experiment on NCI-H460 lung; 63.3% with HOP-92 NSCLC. For the same compound, the growth in the experiment on NCI-H522 lung was 61.1%; in the experiment on A549/ATCC NSCLC, 80.1%; with 786-0 renal it was 45.6%; in the experiment on COLO 205 colon, 82.4%; with DU-145 prostate, 89.3%; in the experiment on K-562 leukemia, 5.46% (active). For the same compound, the growth with MALME-3M melanoma is 66.4%; in the experiment with MDA-MB-231 breast it was 51.4%; in the experiment on RXF 393 renal, -18.4% (active); with SF-268 CNS, 72.4%; with SF-295 CNS it was 68.1%; in the experiment on SF-539 CNS it was 60.9%. The growth with UACC-257 melanoma is 110%.
